This is a sample that favours compounds with a hit; in the whole collection about 11% have one here.
IMPase Li cell: qHTS Assay for Identifying the Cell-Membrane Permeable IMPase Inhibitors: Potentiation with Lithium; CHO-M1 cells, IP1 TR-FRET (IP-One), carbachol + lithium; Potency, µM (top dose mostly 59.4 µM), inactives show at the top dose activity, negative = IMPase inhibition, hits mostly inhibitors; 210,000 tested, 0.35% active; AID 1457, 2008; active = well fitted curve in the direction sought with a large enough effect; inconclusive = small, poorly fitted or top-dose-only effect, or another doubt; inactive = no such curve, though single readings can be large; an effect the other way counts as inactive or inconclusive;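 note: IP1 builds up when IMPase is blocked and the TR-FRET signal falls; potency is the fitted concentration of half-maximal effect; plate controls were basal vehicle for no effect and high inhibitor control for full effect; nearly all actives have a fitted effect of over 50% in size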
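Steps: plate 2000 CHO-M1 cells per well and culture 16–30 h; add compound and lithium; incubate 30 min, 37C; add d2-IP1 tracer and Eu cryptate anti-IP1 antibody in lysis buffer; read after 10 min at room temperature.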
IMPase cell inh: qHTS Assay for Identifying the Cell-Membrane Permeable IMPase Inhibitors. CHO-M1 cells, IP1 accumulation, HTRF TR-FRET ratio. inhibition (IP1 accumulation), % at 46.1 µM. AID 901, 2007. 120,000 tested, under 10 active. Inositol monophosphatase 1 (Rattus norvegicus), P97697; active = well fitted curve in the direction sought with a large enough effect in the signal ratio, not every such curve was filed as active; inconclusive = small, poorly fitted or top-dose-only effect, or a change in a side signal; inactive = no such curve, though single readings can be large or run the other way; the % refers to the signal ratio;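 note: cells stimulated with carbachol in lithium chloride buffer; plate controls were DMSO basal wells for no effect and reference inhibitor wells for full effect; higher means more IMPase inhibition seen as more IP1 and lower FRET ratio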
Target sequence (P97697 whole entry, looked up): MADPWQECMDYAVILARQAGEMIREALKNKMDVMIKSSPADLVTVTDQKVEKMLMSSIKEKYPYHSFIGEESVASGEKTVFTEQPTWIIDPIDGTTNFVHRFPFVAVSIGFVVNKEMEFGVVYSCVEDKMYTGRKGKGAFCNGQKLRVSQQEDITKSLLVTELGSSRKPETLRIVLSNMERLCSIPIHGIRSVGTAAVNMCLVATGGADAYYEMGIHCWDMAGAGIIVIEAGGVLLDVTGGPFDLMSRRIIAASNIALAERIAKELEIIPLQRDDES
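CHO-M1 cells (CHO stably expressing M1 receptor), compound up to 46 uM final, stimulated with carbachol (50 uM as added) in buffer with 50mM LiCl, pH 7.4, 30 min at 37C. Cytosolic IP1 read by TR-FRET; AC50 from Hill fits.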
HPGD inh: qHTS Assay for Inhibitors of HPGD (15-Hydroxyprostaglandin Dehydrogenase); 15-hydroxyprostaglandin dehydrogenase [NAD(+)] (Homo sapiens), P15428; purified HPGD, NADH fluorescence kinetic, PGE2 substrate; Potency, µM, for the others: at the top dose activity change, negative = inhibition, actives largely listed as inhibitors; 150,000 tested, 4.3% active; note: potency is the fitted concentration of half-maximal effect
Target sequence (P15428 whole entry, looked up): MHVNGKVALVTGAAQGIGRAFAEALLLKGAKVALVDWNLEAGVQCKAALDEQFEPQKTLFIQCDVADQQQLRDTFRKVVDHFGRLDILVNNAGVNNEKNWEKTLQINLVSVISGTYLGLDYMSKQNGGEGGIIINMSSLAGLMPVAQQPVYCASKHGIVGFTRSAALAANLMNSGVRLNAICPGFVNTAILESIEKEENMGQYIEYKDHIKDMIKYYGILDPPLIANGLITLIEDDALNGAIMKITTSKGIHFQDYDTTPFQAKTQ
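20 nM HPGD preincubated 15 min at room temperature with compound in 50 mM Tris-HCl pH 8, 0.01% Tween 20. Started with 1 mM NAD+ and 30 uM prostaglandin E2; NADH fluorescence (360/450 nm) read 5 times over 30-s intervals, last minus first.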
ALDH1A1 block: qHTS Assay for Inhibitors of Aldehyde Dehydrogenase 1 (ALDH1A1); 220,000 tested, 7.3% active; Purified ALDH1A1, NADH fluorescence, propionaldehyde substrate; Potency, µM (series often up to 75.3 µM), for the others: at the highest dose activity, negative = inhibition, hits mostly inhibitors;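 note: potency is the fitted concentration of half-maximal effect; plate controls were no enzyme wells and a reference inhibitor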
NPSR antagonist: qHTS Assay for Antagonists of the Neuropeptide S Receptor: cAMP Signal Transduction | Q6W5P4 | CHO-NPSR cells, cAMP TR-FRET, antagonist mode | Potency, µM (top dose mostly 38.3 µM), for the others: at the highest dose activity change, negative = inhibition, actives largely listed as inhibitors | 220,000 tested, 1% active; active = well fitted curve in the direction sought with a large enough effect; inconclusive = small, poorly fitted or top-dose-only effect, or another doubt; inactive = no such curve, though single readings can be large; an effect the other way counts as inactive or inconclusive; note: potency is the fitted concentration of half-maximal effect; nearly all actives have a fitted effect of over 50% in size
PNC inhibitor: High Content Assay for Compounds that inhibit the Assembly of the Perinucleolar Compartment; 140,000 tested, 3.1% active; activity change (PNC), negative = inhibition, % at 10 µM; PC3M PTB-GFP, PNC prevalence imaging, 16 h; active compounds read low; AID 2417, 2010;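 active = readout at or below -70, meaning at least 70% loss of cells showing the perinucleolar compartment, a nuclear body marking cancer cells; inconclusive = readout between -30 and a set limit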;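 note: plate controls were DMSO wells for no effect and camptothecin positive control wells for full effect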
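Compounds are pinned in duplicate onto adhered PC3M cells stably expressing GFP-tagged PTB and incubated 16 h at 37 C. Cells are then fixed, nuclei stained with Hoechst, and PNC-positive cells counted.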
An asterisk follows results filed as active; ? = inconclusive; . = no result shown; [ ] = remark or other dose. Unless noted, calls come from the whole dose curve; as a rule, active = well fitted inhibition curve with a large enough effect (not every such curve was filed as active); inconclusive = small, poorly fitted or top-dose-only effect, or another doubt; inactive = no such curve, though single readings can be large or run the other way. Unless noted, % is set by controls: 0 for no effect and ±100 for the full control effect.

SMILES	IMPase Li cell	IMPase cell inh	HPGD inh	ALDH1A1 block	NPSR antagonist	PNC inhibitor
COC(=O)c1[nH]c2c(c1C)C(=O)CC(c1ccccc1)C2 (stereo not given)	14.8%[38.3 µM]	4.5	-5.7%	4.8%	27.0%[46.1 µM]	-110.9*
CC1(C)Cc2cccc(Oc3ccc(S(=O)(=O)N4CCCC4)cn3)c2O1	8.4%	.	.	-10.4%	-19.1%	.
CC1=C(C#N)C(=O)NC(=O)/C1=C/c1ccc(-c2ccc(S(N)(=O)=O)cc2)o1	3.8%	.	.	?	16.9%	.
Cc1nn(-c2ccccc2)c(Cl)c1/C=C(\C#N)C(=O)NC(C)C	18.6%	.	-25.8%	14.1µM*	-8.7%	-25.3
O=S1(=O)C=C(Oc2ccc3ccccc3c2)c2ccccc21	3.9%[38.3 µM]	2.8	-24.8%	10µM*	-13.9%[46.1 µM]	31.3
CCOc1ccc(N(C(=O)c2cnccn2)C(C(=O)NC2CCCCC2)c2ccc(O)cc2)cc1 (stereo not given)	0.4%	.	.	15.9%	1.1%	.
CC(C)(C)c1ccc2c(c1)OC(C(=O)N/N=C/c1ccc([N+](=O)[O-])o1)CO2 (stereo not given)	.	.	.	.	3.3%[7.67 µM]	.
CNS(=O)(=O)c1cccc2nsnc12	8.3%	10.0	-5.9%	21.1%	0.9%[46.1 µM]	?
O=S(=O)(c1ccc(Br)cc1)c1nc(-c2ccco2)oc1NCC1CCCO1 (stereo not given)	-1.1%	.	.	14.1µM*	-16.4%	.
O=C(O)Cc1cn(Cc2ccc(F)cc2)c2ccccc12	-0.4%	.	.	-5.0%	-15.2%	.
CC(=O)C1=C(C)NC(SCC(=O)c2ccc(Cl)cc2Cl)=C(C#N)C1c1ccco1 (stereo not given)	3.9%[38.3 µM]	8.3	?	?	-23.7%[46.1 µM]	?
N/C(=N\OC(=O)c1ccc(Cl)cc1Cl)c1ccc(Cl)cc1	-3.2%[38.3 µM]	0.6	5.01µM*	10.6%	-8.3%[46.1 µM]	19.8
CC(C)C(C(=O)Nc1ccc2c(c1)OCCOCCOCCOCCO2)N1C(=O)c2ccccc2C1=O (stereo not given)	4.4%	.	.	6.9%	9.2%	.
O=C(CCCn1c(=O)[nH]c2cc(Cl)ccc2c1=O)NCC1CCCO1 (stereo not given)	5.3%	10.1	-14.6%	-6.9%	-2.5%	-118.9*
C/C(CCc1oc2ccc(Br)cc2c1-c1ccc(C)o1)=N/O	21.4%	.	20µM*	?	-49.8%	55.5
Cc1cccc2cc(C(c3nnnn3C3CCCC3)N3CCOCC3)c(=O)[nH]c12 (stereo not given)	-17.8%[38.3 µM]	?	-13.7%	?	-6.4%[46.1 µM]	-11.9
O=C(N/N=C/C1CC2CCC1C2)c1c[nH]c2ccccc12 (stereo not given)	9.2%	.	.	14.1µM*	-5.0%	.
COCCNC(=O)c1ccc(C2SCC(=O)N2Cc2ccco2)cc1 (stereo not given)	4.8%	.	.	10µM*	-1.0%	.
Cc1ccc(NC(=S)N/N=C/c2c(Cl)cccc2Cl)c(C)c1	6.6%	12.6	-16.1%	-5.2%	-37.3%	-98.3*
O=C(O)c1cccc(N2C(=O)C3C4C=CC(C4=C(c4ccccc4)c4ccccc4)C3C2=O)c1 (stereo not given)	?	.	.	-3.4%	-55.1%	.
O=C1NC(=Nc2ccccc2)S/C1=C\C=C\c1ccco1	-3.0%	.	28.2µM*	14.1%	-40.8%	?
Cc1ccc(Cn2nnc3c(=O)[nH]c(C4CCCN(C(=O)Nc5ccc(F)cc5)C4)nc32)cc1 (stereo not given)	.	-5.2	.	3.9%	?	-11.7
Cc1ccc(-n2c3c(c(=O)[nH]c2=O)C(NS(=O)(=O)c2ccc(Cl)cc2)(C(F)(F)F)C(=O)N3)cc1 (stereo not given)	.	-1.6	.	6.4%	10.1%[46.1 µM]	191.7
CC(C)c1cc(C(=O)Nc2cc(Br)ccc2O)no1	32.0%[38.3 µM]	3.6	8.91µM*	3.7%	-15.7%[46.1 µM]	34.3
O=C(CC(c1ccccc1)c1ccccc1O)NCc1ccco1 (stereo not given)	0.4%[38.3 µM]	3.1	15.8µM*	3.5%	-20.1%[46.1 µM]	-0.3
O=C(NCCCN1CCOCC1)C(=O)N/N=C/c1c(Cl)cccc1Cl	4.9%	.	.	6.2%	8.3%	.
